HCV inh: qHTS Assay for Inhibitors of Hepatitis C Virus (HCV); Huh7.5.1 HCVcc-Cre infection, luciferase reporter, 44 h; Potency, µM (doses to about 41.8 µM), hits mostly inhibitors; hit rate 3.4% among 340,000
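Antiviral activity was scored by luciferase reporter output from cells infected with HCVcc-Cre (~0.5 moi) in presence of compound, 44 h infection period, cells seeded 1,000/well 4 h prior.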
CHX counter: Cycloheximide Counterscreen for Small Molecule Inhibitors of Shiga Toxin; cell reporter, cycloheximide protein synthesis inhibition counterscreen; max response, %; hit rate 12% among 300,000; in the data active means max response mostly above about 13%, no sharp cut-off; inactive means mostly below about 14%; further: read at 38.3 µM for the half of the compounds with a filed dose
Pf growth 96h: Primary qHTS for delayed death inhibitors of the malarial parasite plastid, 96 hour incubation; P. falciparum luciferase reporter growth, 96 h; Potency, µM (titrated, usually from 28.7 µM), usual class: inhibitors; hit rate 6.9% among 320,000
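Readout is luminescence from an integrated firefly luciferase in P. falciparum. Red cells, 2% hematocrit and 0.05% parasitemia final, were cultured with compound through two parasite generations (96 hours) at 37 C, 5% CO2.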
Shiga toxin inh: A qHTS for Small Molecule Inhibitors of Shiga Toxin; Vero cells, Shiga toxin protein synthesis inhibition reporter; inhibition, % at 38.7 µM; hit rate 9.2% among 290,000; AID 2315, 2010; in the data active means inhibition mostly above about 28%, no sharp cut-off; inactive means mostly below about 43%
AMA1-RON2 inh: qHTS for Inhibitors of AMA1-RON; Towards Development of Antimalarial Drug Lead: Primary Screen. Plasmodium falciparum AMA1 (3D7) - RON2 peptide interaction. Potency, µM (highest dose often 58.2 µM), most hits filed as inhibitors. AlphaScreen AMA1-biotinylated RON2 peptide binding. AID 720542, 2013. hit rate 0.2% among 360,000; further: nearly all actives have a fitted effect of over 45% in size
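AMA1 (3D7) with his tag at 25 nM final met compounds first, then biotinylated RON2 peptide at 25 nM; detection used donor plus acceptor beads, 10 µg/mL apiece, read by AlphaScreen after 30 min at room temperature.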
Pf growth 48h: Primary qHTS for delayed death inhibitors of the malarial parasite plastid, 48 hour incubation; hit rate 5.9% among 310,000; AID 504832, 2011; Potency, µM (series often up to 28.7 µM), most hits filed as inhibitors; P. falciparum luciferase growth in erythrocytes, 48 h
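Growth was read as firefly luciferase luminescence after a 48 h, 37 C, 5% CO2 exposure of compounds to reporter-bearing P. falciparum cultures (0.1% parasitemia, 2% hematocrit final) in Albumax-supplemented RPMI 1640.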
Large screens that a line does not name were inactive. Rows were chosen to be rich in hits. Some 21% of all compounds tested hit in one or more screens of this group. Unless noted, the call rests on the fitted dose curve; in most records, active means well fitted curve in the direction sought with a large enough effect; inconclusive means small, poorly fitted or top-dose-only effect, or another doubt; inactive means no such curve, though single readings can be large; an effect the other way counts as inactive or inconclusive.

Cc1ccc(NC(=O)N2CCN(c3ncccc3C(F)(F)F)CC2)cc1	HCV inh inconclusive, CHX counter 15, Pf growth 96h 13µM, Pf growth 48h 8.3µM
COc1cccc(C(=O)Nc2ccc3c(cc2=O)[C@@H](NC(C)=O)CCc2cc(OC)c(OC)c(OC)c2-3)c1	HCV inh 32µM, Pf growth 96h inconclusive, Pf growth 48h 8.3µM
Cc1ccc(NC(=O)c2cc(-c3ccc4c(c3)OCO4)on2)cc1C	none
COC(=O)Cc1ccc(NC(=S)Nc2ccccn2)cc1	CHX counter 31, Shiga toxin inh 74
COc1ccc(OC)c(NC(=O)Nc2nc(C(N)CCc3ccccc3)cs2)c1 (stereo unspecified)	none (no result: HCV inh, CHX counter, Pf growth 96h, Shiga toxin inh, Pf growth 48h)
Cc1cccc(CNC(=O)c2ccccc2N)c1	CHX counter 20 (no result: Pf growth 96h)
CCOC(=O)C1CCN(C(=O)c2ccc3c(=O)n4nc(Nc5cc(C)ccc5C)sc4nc3c2)CC1	Pf growth 96h 2.9µM, Pf growth 48h inconclusive
COc1ccc(Cn2cc(CN3CC(N4CCN(Cc5ccccc5F)CC4)CS3(=O)=O)nn2)cc1 (stereo unspecified)	none (no result: HCV inh, CHX counter, Pf growth 96h, Shiga toxin inh, Pf growth 48h)
O=C(CN1CCN(C(=O)C2CCN(C(=O)/C=C/c3ccccc3)CC2)CC1)Nc1ccccc1Cl	HCV inh inconclusive, Pf growth 96h inconclusive (no result: CHX counter, Shiga toxin inh)
CC(=O)Oc1ccccc1Cn1c(C)c(C(=O)NCc2ccccc2C(F)(F)F)sc1=O	none (no result: HCV inh, CHX counter, Pf growth 96h, Shiga toxin inh, Pf growth 48h)
CNC(=O)CSCc1cnn(-c2ccccc2)c1-n1cccc1	Pf growth 96h inconclusive (no result: Pf growth 48h)
COc1ccc2c(Cl)c(C(=O)NN3CCN(C)CC3)sc2c1	HCV inh inconclusive, CHX counter 23, Pf growth 96h inconclusive
FC(F)(F)c1cccc(C2NCc3ccccc3-n3cccc32)c1 (stereo unspecified)	Pf growth 96h 4.7µM
Cc1onc(-c2c(Cl)cccc2Cl)c1NC(=O)NNc1ccccn1	CHX counter 29
CN(C)c1nc(NCc2ccccc2)nc(N/N=C/c2ccccc2F)n1	Pf growth 48h inconclusive (no result: HCV inh, AMA1-RON2 inh)
COc1ccc(CC(=O)Nc2ccc(S(=O)(=O)N3CCCC3)cc2)cc1OC	HCV inh inconclusive (no result: CHX counter, Pf growth 96h, Shiga toxin inh, Pf growth 48h)
Cn1ncc([N+](=O)[O-])c1C(=O)Nc1ccc(-c2nc3ccccc3o2)cc1	CHX counter 24, Pf growth 96h 4.7µM, Shiga toxin inh 41
CC(C)Cc1cc(C(=O)Nc2c(F)cc(F)cc2Br)no1	Pf growth 96h inconclusive, Shiga toxin inh 37, Pf growth 48h inconclusive
COc1ccc(C2Nc3ccccc3C(=O)N2Cc2ccccc2)cc1OC (stereo unspecified)	none (no result: CHX counter, Pf growth 96h, Shiga toxin inh, Pf growth 48h)
O=C1NC(=S)/C(=C\c2ccc(-c3ccccc3Cl)o2)S1	HCV inh inconclusive, Shiga toxin inh 31
Cc1ccccc1NC(=O)c1sc(Cl)nc1C	Pf growth 96h inconclusive
Fc1cccc(Nc2nc(-c3ccncc3)nc3ccccc23)c1	HCV inh inconclusive, Pf growth 96h 4.15µM, Pf growth 48h 9.28µM (no result: AMA1-RON2 inh)
C=CCn1c(=O)c(C(=O)Nc2ccccc2C)c(O)c2ccccc21	CHX counter 19, Pf growth 96h inconclusive
O=C(NCc1csc(-c2ccccc2)n1)c1cc(F)cc2c1OCOC2	CHX counter 45, Shiga toxin inh 83
Cc1ccc(C(=O)Nc2onc(C)c2C#N)cc1	CHX counter 12
Cc1noc(NC(=O)c2ccccc2)c1C#N	none
COc1ccc(Br)cc1S(=O)(=O)NCCc1cccs1	none (no result: CHX counter, Pf growth 96h, Shiga toxin inh, Pf growth 48h)
Cc1onc(-c2c(Cl)cccc2Cl)c1C(=O)Nc1nc(C(C)(C)C)cs1	HCV inh inconclusive, Pf growth 96h 10µM, AMA1-RON2 inh inconclusive, Pf growth 48h inconclusive
CC(C)(C)OC(=O)Nc1ccccc1-n1nnnc1C(C(=O)c1ccc(F)cc1)N1CCOCC1 (stereo unspecified)	none (no result: HCV inh, CHX counter, Pf growth 96h, Shiga toxin inh, Pf growth 48h)
COC(=O)[C@H](CC(C)C)NC(=O)CC[C@H]1O[C@@H](n2cc(C)c(=O)[nH]c2=O)C[C@@H]1O	none (no result: HCV inh, CHX counter, Pf growth 96h, Shiga toxin inh, Pf growth 48h)
Cc1cc(N/N=C/c2ccccc2)nc(NCc2ccccc2)n1	HCV inh 6.3µM, CHX counter 24, Pf growth 96h 1.5µM, Pf growth 48h 2.3µM
COc1ccc(NC(=S)Nc2cc(C)ccn2)c(OC)c1	HCV inh inconclusive, CHX counter 28, Shiga toxin inh 75
COC(=O)c1cc(=O)n(Cc2cccs2)c(=NCc2cccs2)s1	none (no result: HCV inh, Pf growth 96h)
O=C(NN=C1CCCCCCCCCCC1)c1cccnc1	none
Cn1nnc2cc(C(=O)Nc3ccccc3F)ccc21	CHX counter 31, Shiga toxin inh 55
CSc1ccc(CNC2CN3CCC2CC3)cc1 (stereo unspecified)	Pf growth 96h 1.7µM
O=C([C@H]1O[C@@H](n2ccc(=O)[nH]c2=O)[C@H](O)[C@@H]1O)N1CCC(F)(F)CC1	none (no result: HCV inh, CHX counter, Pf growth 96h, Shiga toxin inh, Pf growth 48h)
O=C(CCCn1c(=O)c2ccccc2n(Cc2ccccc2)c1=O)NCc1ccco1	none (no result: Pf growth 48h)
CCOc1ccc(OCCn2ccnc2)cc1	none
CCN(CC)C(=O)C1=C(C)N(Cc2ccc(OC)cc2)C(=O)C(CC(=O)NC2CCCC2)C1 (stereo unspecified)	none (no result: HCV inh, CHX counter, Pf growth 96h, Shiga toxin inh, Pf growth 48h)
Cc1cc2c(cc1C)-n1nnnc1C(N1CCN(c3ccccn3)CC1)C(c1ccc3c(c1)OCO3)=N2 (stereo unspecified)	none (no result: HCV inh, CHX counter, Pf growth 96h, Shiga toxin inh, Pf growth 48h)
N#Cc1c(Cl)nsc1NN	CHX counter 29, Shiga toxin inh 70
CC(C)N1CCC(=NNC(=O)c2ccc(Br)o2)CC1	CHX counter 42, Shiga toxin inh 37, Pf growth 48h inconclusive
O=[N+]([O-])c1ccc(N2CCN(c3cccc(Cl)c3)CC2)cn1	none
O=C1C=C(c2ccc(CO)cc2)C[C@@H](c2ccc3c(c2)OCO3)C1	Pf growth 96h inconclusive (no result: CHX counter, Shiga toxin inh)
NC(=O)CCn1c(C(=O)c2cc(Cl)c(N)c(Cl)c2)c2ccccc2[n+]1[O-]	Pf growth 96h 10µM, Pf growth 48h inconclusive
O=C(O)c1ccc(O)cc1	none (no result: HCV inh, Pf growth 96h, AMA1-RON2 inh, Pf growth 48h)
O=C(NN=C1CCCC1)c1ccn[nH]1	CHX counter 56, Pf growth 96h inconclusive, Shiga toxin inh 104
Cc1ccc(NC(=O)c2ccc(C(=O)c3ccccc3)cc2)nc1	HCV inh inconclusive (no result: CHX counter, Shiga toxin inh)
COc1ccccc1C(=O)Nc1nnc(-c2ccco2)s1	CHX counter 42, Shiga toxin inh 133 (no result: Pf growth 96h)

Bioassay records: PubChem BioAssay, National Center for Advancing Translational Sciences (NCATS)
